The list is not random: actives were taken first. Their share in the collection is about 12%.
HP1b chromo inh = HP1-beta chromodomain-methylated histone interaction inhibition; AlphaScreen HP1-beta / biotin-H3K9me3 peptide binding; Potency, µM (highest dose often 114 µM), without a hit: at the top dose activity change, negative = inhibition, actives largely listed as inhibitors; actives 0.56% (n = 390,000); AID 540317; also: nearly all actives have a fitted effect of over 70% in size
Target sequence (P83916 whole entry, looked up): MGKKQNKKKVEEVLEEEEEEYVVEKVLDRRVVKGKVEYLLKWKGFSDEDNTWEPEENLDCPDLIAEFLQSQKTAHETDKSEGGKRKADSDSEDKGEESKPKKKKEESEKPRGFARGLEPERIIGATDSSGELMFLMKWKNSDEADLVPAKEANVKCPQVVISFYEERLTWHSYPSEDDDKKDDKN
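HP1-beta protein (50 nM final) preincubated 30 min at room temperature with biotinylated H3(1-18)K9me3 peptide (50 nM) in PBS pH 7.4, 0.01% Tween-20, then compound added for 30 min. AlphaScreen streptavidin donor/nickel chelate acceptor beads (10 ug/mL final), 30 min dark, luminescence read.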
BAZ2B block = blocks human BAZ2B; Q9UIF8; AlphaScreen BAZ2B-H3K14Ac peptide displacement; Potency, µM (titrated, usually from 114 µM), inactives show top-dose activity change, negative = inhibition, usual class: inhibitors; actives 4.4% (n = 360,000); also: % is scaled to controls: 0 for no effect and ±100 for the full control effect; nearly all actives have a fitted effect of over 60% in size
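Multi-concentration screen (max 110 uM) measuring displacement of acetylated histone H3 peptide from BAZ2B by AlphaScreen, using 50 nM protein, 50 nM peptide and 10 ug/mL streptavidin donor plus Ni-chelate acceptor beads.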
JMJD2A Tudor inh = blocks the human JMJD2A Tudor domain | AlphaScreen JMJD2A-Tudor / H3K4me3 peptide binding | actives 4.4% (n = 390,000) | Potency, µM (top dose mostly 114 µM), without a hit: at the highest dose activity change, negative = inhibition, hits mostly inhibitors; also: % is scaled to controls: 0 for no effect and ±100 for the full control effect; nearly all actives have a fitted effect of over 50% in size
L3MBTL1 inh = L3MBTL1 (human) inhibition | actives 0.66% (n = 230,000) | Q9Y468 | AlphaScreen L3MBTL1–H3K9me1 peptide binding | Potency, µM (series often up to 57.1 µM), inactives show at the highest dose activity, negative = inhibition, actives largely listed as inhibitors; also: % is scaled to controls: 0 for no effect and ±100 for the full control effect; nearly all actives have a fitted effect of over 60% in size
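Read-out is AlphaScreen signal from streptavidin donor and nickel chelate acceptor beads (10 ug/mL final each) bridging L3MBTL1 (50 nM) and biotinylated K9-monomethylated H3(1-15) peptide (75 nM), after 30 min compound exposure at room temperature.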
G9a inh = G9a (human) methyltransferase inhibition | Potency, µM (top dose mostly 102 µM), inactives show at the top dose activity, negative = inhibition, most hits filed as inhibitors | actives 8.8% (n = 350,000) | G9a H3K9 monomethylation, AlphaScreen, 2 h | AID 504332 | Q96KQ7; also: % is scaled to controls: 0 for no effect and ±100 for the full control effect; nearly all actives have a fitted effect of over 75% in size
Target sequence (Q96KQ7 913-1193 limits assumed): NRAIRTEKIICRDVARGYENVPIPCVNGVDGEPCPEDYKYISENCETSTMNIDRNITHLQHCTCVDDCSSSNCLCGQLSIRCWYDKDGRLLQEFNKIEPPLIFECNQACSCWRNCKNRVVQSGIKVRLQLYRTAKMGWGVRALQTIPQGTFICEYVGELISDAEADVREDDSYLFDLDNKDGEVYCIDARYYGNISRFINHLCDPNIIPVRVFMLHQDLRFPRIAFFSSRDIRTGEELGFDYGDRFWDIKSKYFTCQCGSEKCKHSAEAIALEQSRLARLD
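Step 1: enzyme (final 20 nM) with compound, 15 min RT. Step 2: substrate peptide 500 nM and SAM 20 uM, 2 h RT. Step 3: anti-H3K9me1 antibody and AlphaScreen beads, 10 min, then plate read.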
Sfp PPTase inh = Sfp phosphopantetheinyl transferase inhibition. Potency, µM, for the others: largest response in the series, negative = inhibition, actives largely listed as inhibitors. actives 3.5% (n = 310,000). Biochemical Sfp PPTase activity, qHTS. Q9F4F7. AID 1490;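 also: the enzyme is Sfp with the accession as filed and its product quenches rhodamine fluorescence; 0% = enzyme reaction without inhibitor and -100% = no enzyme wells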
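Step 1, compound plus 15 nM Sfp-PPTase, 15 min, room temperature. Step 2, add rhodamine-CoA (5 uM) and BHQ-2-YbbR (12.5 uM). Step 3, read 525/598 nm fluorescence at 0 and 30 min.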
An asterisk follows results filed as active; ? = inconclusive; / = no result shown; ! = a repeat was not active; [ ] = dose if it differs, or a comment. Calls follow the shape of the dose curve; as a rule, active = well fitted curve in the direction sought with a large enough effect; inconclusive = small, poorly fitted or top-dose-only effect, or another doubt; inactive = no such curve, though single readings can be large; an effect the other way counts as inactive or inconclusive. Potency is read from the fitted curve at half-maximal effect.

SMILES	HP1b chromo inh	BAZ2B block	JMJD2A Tudor inh	L3MBTL1 inh	G9a inh	Sfp PPTase inh
CCOc1ccccc1N(C)C(=O)Cn1nc(Cc2ccncc2)c2ccccc2c1=O	31%	-12%	-11%	/	2%[59 µM]	/
CCCCNC(=O)c1ccc2nc(-c3cccs3)c(-c3cccs3)nc2c1	14%[57 µM]	/	-1%[57.1 µM]	/	/	/
CN1CCN(C2=Cc3cc(Cl)ccc3Sc3cc(F)ccc32)CC1	-46%	22µM*	56µM*	-28%	13µM*	1%
CN(C)c1ccc(Nc2nc(N)c([N+](=O)[O-])c(N3CCOCC3)n2)cc1	?	35µM*	?	-14%	7.1µM*	?
Cc1c(Cl)c(C(=O)NNC(=S)NCc2ccco2)nn1C	23%	14%	-26%	25%	?	17%
CCN1/C(=C/C=C/c2oc3ccc4ccccc4c3[n+]2CC)Oc2ccc3ccccc3c21	-10%	?	?	?	?	8.9µM*
COc1ccccc1NC(=O)c1sc2nc(-c3cc4cc(Cl)ccc4oc3=O)[nH]c(=O)c2c1C	31%	-9%	-17%	/	3%[59 µM]	/
O=S1(=O)c2ccccc2N=NN1Cc1ccc(Cl)cc1	-18%	?	79µM*	/	0.63µM*	50µM*
O=C1CC(c2ccco2)Sc2ccccc2N1 (configuration not stated)	19%	-17%	-26%	/	40µM*	-23%
COc1cccc(C(=O)n2nc(-c3ccco3)nc2NCc2cccs2)c1	-21%	-5%	4%	/	-48%[59 µM]	/
CC1CCN(S(=O)(=O)c2ccc(S(=O)(=O)N3CCC4(CC3)OCCO4)cc2)CC1	17%	-6%	0%	-5%	11µM*	2%
O=C(COC(=O)c1ccc(S(=O)(=O)NCc2ccco2)cc1)Nc1ccc(Cl)cn1	-31%	56µM*	?	?	50µM*	-2%
CCC(=O)Nc1ccccc1Oc1ccccc1	?	10%	56µM*	21%[11.4 µM]	5%[59 µM]	11%
NC(=S)N/N=C/c1cccc(O)c1O	26%	8.9µM*	28µM*	28µM*	?	15%
Cc1ccc2nc(-c3ccncc3)c(Nc3ccc(C(C)C)cc3)n2c1	34%	-11%	-16%	/	-7%[59 µM]	/
CCc1cccc(NC(=O)Cn2c3[n+](c4ccc(C(F)(F)F)cc42)CCCCC3)c1	-10%	-6%	-16%	9%	5.6µM*	-41%
Cc1ccc(-c2ccc(CCC(=O)O)n2-c2ccc(C(=O)O)cc2)cc1	22%	?	-17%	/	32µM*	56µM*
COCCCN1C(=O)C(=O)/C(=C(/O)c2ccc(S(=O)(=O)N3CCCCC3)cc2)C1c1ccc(O)c(OC)c1 (configuration not stated)	18%	?	-23%	/	?	-2%
Cc1ccccc1-n1ccnc1SCC(=O)O	25%	-21%	-12%	/	-15%	5%
O=C(O)c1ccccc1NS(=O)(=O)c1ccc(NN=Cc2ccccc2F)c([N+](=O)[O-])c1	50µM*	/	20µM*	-21%	/	/
Cc1sc2nc(CSCC(=O)N(C)CC(=O)Nc3ccc(F)cc3)[nH]c(=O)c2c1C	17%	-11%	-19%	0%	50µM*	/
Brc1ccc(C2=Nn3c(nnc3-c3cccnc3)SC2)s1	34%	0%	50µM*	10%	18%[12.7 µM]	-1%
Cc1cc(Cl)ccc1Oc1ncnc2onc(C)c12	28%	-10%	-25%	-2%[11.4 µM]	2%	0%
COc1cc(-c2nc3n(n2)C(c2ccncc2)C2=C(CCCC2=O)N3)cc(OC)c1OC (configuration not stated)	19%	-15%	-23%	/	-4%	7%
CC(=O)NCCNC(=O)CCCc1nnc2n(C)c(=O)c3sccc3n12	12%	-1%	-14%	/	1%[59 µM]	/
SMILES	HP1b chromo inh	BAZ2B block	JMJD2A Tudor inh	L3MBTL1 inh	G9a inh	Sfp PPTase inh
C=CC(=O)NCC1OCCc2ccccc21 (configuration not stated)	8%	-8%	4%[11.4 µM]	8%	16%[12.7 µM]	12%
CCOc1ccc(C(=O)c2cn(CC(=O)Nc3ccc(F)cc3)c3cc4c(cc3c2=O)OCCO4)cc1	23%	?	-13%	/	-4%[59 µM]	/
Cn1c(Cc2ccccc2)nnc1SCC(=O)c1ccc(Br)s1	3%	-8%	-20%	-3%	?	20µM*
Clc1cccc(-c2ccc(/C=N/n3cnnc3)o2)c1	-1%	-9%	-22%	/	5%[12.7 µM]	-21%
Cc1ccc(C)c(NC(=O)CSc2nc3nccnc3c(=O)n2CCc2c[nH]c3ccccc23)c1	17%	0%	-16%	/	1%[59 µM]	/
c1ccc2[nH]c(-c3ccnc4ccccc34)nc2c1	40%	?	-13%	0%	8.9µM*!	79µM*!
Cc1ccccc1NC(=O)Cc1nc(COC(=O)c2ccccn2)cs1	20%	9%	1%	2%	50µM*	/
Cc1ccc(Cl)cc1N(C)C(=O)c1noc2c1CCCCC2	8%	11%[57.1 µM]	-4%	/	-2%[59 µM]	/
COc1ccc(CNc2nc(-c3cccc(NS(C)(=O)=O)c3)nc3ccccc23)c(OC)c1	/	/	/	/	5%[0.501 µM]	-3%
Cc1ccc(Cc2nc3ccccc3nc2SCC(=O)N2CCCCC2C)cc1 (configuration not stated)	31%[57 µM]	8%	3%	/	7%[59 µM]	/
O=C(NCc1ccccn1)c1cc2n(n1)C(C(F)(F)F)CC(c1ccco1)N2 (configuration not stated)	40%	13%	-6%	/	?	13µM*
CCN(Cc1cc(=O)n2ccsc2n1)Cc1nc2cc(OC)c(OC)cc2c(=O)[nH]1	11%	3%	-7%[11.4 µM]	/	13µM*	?
COc1cc(Br)cc(/C=N/NC(=O)Cc2ccc(C(F)(F)F)cc2[N+](=O)[O-])c1O	-11%	8%	89µM*	5%	17%	?
CC(=O)Nc1ccc(-n2c(CCC(=O)O)ccc2-c2ccc(C)cc2)cc1	-5%	-32%	-31%	/	14µM*	/
C/C(=C(/CCO)SSC[C@@H]1CCCO1)N(C=O)Cc1cnc(C)nc1N	/	/	/	/	-40%[21.5 µM]	9%
O=C(CSc1ccc2c(c1)OCCO2)Nc1ccc(Br)cn1	57%	6%	8%	/	45µM*	1%
CC(C)Cn1c(=O)c2ccccc2n2c(CCC(=O)NCc3ccccc3Cl)nnc12	45%	-3%	7%	/	-1%[59 µM]	/
Cc1ccc(C)c(S(=O)(=O)c2cn(C)c3cc(N4CCCCC4C)c(F)cc3c2=O)c1 (configuration not stated)	34%	-8%	-24%	/	-13%[59 µM]	/
CCOc1ccccc1NC(=O)Cn1c(=O)n(Cc2ccco2)c(=O)c2ccc(C(=O)NC3CCCC3)cc21	15%	/	-11%	/	-24%[59 µM]	/
Cc1ccsc1/C=N/N1CCN(c2ccccn2)CC1	-35%	40µM*	63µM*	-6%	50µM*	15%
CCOC(=O)Cn1c(=O)cc(C)c2ccccc21	?	-1%	13µM*	-3%	13%[59 µM]	-5%

High-throughput results (PubChem)
